Values joined by “and” are separate entries in the source; they are usually repeats but may differ in a detail not shown here. Equal values may be shown once. The whole screen tested about 150,000 compounds, of which about 6,500 (4.3%) were called active. About 12% were inconclusive and are not listed. The call rests on the fitted dose curve; in most records, active means well fitted inhibition curve with a large enough effect (not every such curve was filed as active); inconclusive means small, poorly fitted or top-dose-only effect, or another doubt; inactive means no such curve, though single readings can be large or run the other way. The entries come from a sample that favours actives as a whole. Some structures have more than one record in an assay (separate samples or runs), and their calls can disagree.
target: 15-hydroxyprostaglandin dehydrogenase [NAD(+)] (Homo sapiens) (UniProt P15428); test: qHTS Assay for Inhibitors of HPGD (15-Hydroxyprostaglandin Dehydrogenase); settings: purified HPGD, NADH fluorescence kinetic, PGE2 substrate; activity change, negative = inhibition: stronger effect = lower value
Summary of the method: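 NADH formation kinetics: reaction with 30 uM PGE2 and 1 mM NAD+ (final), 20 nM enzyme, Tris-HCl pH 8 with Tween 20, after 15 min compound preincubation at room temperature. Fluorescence change, last versus first of five reads.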
On the % scale 0 is the no-effect control and ±100 the full control effect; potency means the concentration at half of the fitted maximal effect.

15-hydroxyprostaglandin dehydrogenase [NAD(+)] (Homo sapiens), sequence (P15428 whole entry, looked up): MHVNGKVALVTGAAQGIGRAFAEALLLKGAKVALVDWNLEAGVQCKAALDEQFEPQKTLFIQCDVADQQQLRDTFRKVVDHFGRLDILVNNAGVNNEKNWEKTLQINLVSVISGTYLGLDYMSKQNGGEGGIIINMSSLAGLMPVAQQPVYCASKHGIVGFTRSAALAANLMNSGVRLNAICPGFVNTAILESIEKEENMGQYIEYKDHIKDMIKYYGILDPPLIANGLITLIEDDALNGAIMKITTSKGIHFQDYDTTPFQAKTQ

SMILES	activity change, negative = inhibition	Potency
COc1cc(OC)cc(C(=O)NCC(=O)OCc2csc(-c3ccccc3)n2)c1	-9.37% (inactive)	–
O=C(CCC(=O)c1cccs1)NCc1ccccc1	–	31.6 µM (active)
O=C(CC1NCCNC1=O)Nc1cc(Cl)cc(Cl)c1 (centres undefined)	-10.9% (inactive)	–
O=C(O)c1ccc(N=NN2CCOCC2)cc1	-13.6% (inactive)	–
O=C(c1ccccc1)c1ccc(OC(=O)N2CCCC2)cc1	-20% (inactive)	–
Cc1ccc2c(c1)N(C(=O)CCC(=O)N1CCc3ccccc3C1)CCO2	–	14.1 µM (active)
O=C(COc1nc2ccccc2nc1N1CCOCC1)NCC(F)(F)F	-9.54% (inactive)	–
CC(=O)c1c(C)[nH]c(C(=O)OCC(=O)Nc2cc(S(=O)(=O)N3CCCCC3)ccc2C)c1C	-12.5% (inactive)	–
C=CCn1cc(C(=O)NCc2ccc(Cl)cc2)c(=O)c2cc(S(=O)(=O)N(CC)CC)ccc21	15.1% (inactive)	–
C=CCNC(=O)c1cc2nc(C3CC3)cc(C(F)F)n2n1	-7.97% (inactive)	–
O=C(Nc1ccccc1N1CCN(C(=O)c2ccccc2)CC1)c1ccc2c(c1)OCO2	-1.04% (inactive)	–
COC(=O)c1ccc(COC(=O)c2c(C)nn(Cc3ccccc3Cl)c2Cl)o1	-23% (inactive)	–
CCC(CC)NC(=O)/C=C/c1cccc([N+](=O)[O-])c1	-13.1% (inactive)	–
COCCCN(C(=S)Nc1c(C)cc(C)cc1C)C(C)c1ccncc1 (centres undefined)	-0.352% (inactive)	–
O=C(C1CC1)N1CCN=C1SCc1ccc(Cl)cc1	-17.7% (inactive)	–
COc1ccc(-c2nn(-c3ccccc3)cc2/C=N/Nc2ccccn2)cc1OC	-26.3% (inactive)	–
CCOC(=O)c1ccc(N2C(=O)CC(Sc3nc(O)c(CC)c(=O)[nH]3)C2=O)cc1 (centres undefined)	-10.7% (inactive)	–
C=CCn1c(CSc2nc3ccccc3s2)nnc1SCC(=O)NCc1ccco1	–	17.8 µM (active)
COc1ccccc1CNC(=O)c1ccc(SC)cc1OC	–	22.4 µM (active)
COc1ccc(-c2nc(-c3ccccc3)oc2Nc2ccc3ccccc3c2)cc1	-1.48% (inactive)	–
COc1ccc(/C=C(/NC(=O)c2ccc(C)cc2)c2nc3ccccc3[nH]2)cc1OC	-24.1% (inactive)	–
Cc1cnc(NC(=O)CSc2nnc(-c3ccc(Cl)cc3Cl)n2N)s1	–	25.1 µM (active)
Cc1ccc(C(=O)OCc2nc(N)nc(Nc3ccccc3C)n2)cc1	-0.25% (inactive)	–
CCOCC(=O)Nc1cc(OC)c(Cl)cc1OC	-3.42% (inactive)	–

SMILES	activity change, negative = inhibition	Potency
CCN(CC)c1ccc(/C=N/Nc2nc(C)cc(C)n2)c(O)c1	–	20 µM (active)
Cc1c(NS(=O)(=O)c2ccc(NC3CCCC3)c([N+](=O)[O-])c2)c(=O)n(-c2ccccc2)n1C	-7.49% (inactive)	–
O=c1cc(CSc2ccccn2)nc(N2CCN(c3ccccc3)CC2)[nH]1	-4.21% (inactive)	–
CC(C)Cc1cc(C(=O)NCCc2ccccc2)no1	-20.6% (inactive)	–
O=[N+]([O-])c1c(NCCO)cc(Sc2nc3ccccc3s2)c2nonc12	–	11.2 µM (active)
CC(C)CC(=O)NC(=S)Nc1cc(C(=O)O)ccc1Cl	-13.5% (inactive)	–
COc1ccc(NS(=O)(=O)c2ccc(NC(C)=O)cc2)cc1OC	-1.98% (inactive)	–
CCOC(=O)c1nnn(-c2nonc2-n2cccc2)c1CN1CCOCC1	-13.3% (inactive)	–
CC(=O)c1c(Nc2ccccc2)sc(C(=O)c2ccccc2)c1C	-1.98% (inactive)	–
CCNC(=O)NC(=O)C(C)OC(=O)C1CCN(S(=O)(=O)c2ccccc2F)CC1 (centres undefined)	-13.3% (inactive)	–
Cc1c(C(=O)NCc2ccccc2)cnn1-c1ccccc1	–	17.8 µM (active)
O=C(CSC1CC(=O)N(CCc2ccccc2)C1=O)Nc1ccc(Cl)cc1 (centres undefined)	-11.7% (inactive)	–
COc1ccc([N+](=O)[O-])cc1NC(=O)C(C)OC(=O)C1c2ccccc2Oc2ccccc21 (centres undefined)	-5.7% (inactive)	–
O=C(COc1ccccc1F)NNC(=O)c1ccc(N2CCCCC2)c([N+](=O)[O-])c1	-21.3% (inactive)	–
COc1ccc(N2CCN(C(=O)CSc3ncnc4c3cnn4-c3ccc(OC)cc3)CC2)cc1	-8.74% (inactive)	–
O=C(CSc1nnc(-c2cccnc2)n1CCc1ccccc1)NCc1ccccc1	-12.6% (inactive)	–
Cc1ccc(C(=O)N/N=C/c2sc(=O)n(Cc3cccc(C(=O)O)c3)c2Cl)cc1	–	28.2 µM (active)
CC(C)=C1C2CCC1C1C(=O)N(NC(=O)c3ccco3)C(=O)C21 (centres undefined)	-7.1% (inactive)	–
CC1(C)CCCC2=C1CC1C(=O)N(c3ccccc3)C(=O)C1C2 (centres undefined)	0.735% (inactive)	–
CCCCOc1ccc(C(=O)NCc2ccco2)cc1	–	15.8 µM (active)
COc1ccc(N2C(=O)CC(SC(C)C)C2=O)cc1 (centres undefined)	-4.33% (inactive)	–
CCOc1ncccc1C(=O)N(CC)CC(=O)Nc1ccc(NC(C)=O)cc1	-1.26% (inactive)	–
CCc1ccc(NC(=O)CC2C(=O)NCCN2C(=S)Nc2ccccc2)cc1 (centres undefined)	-10.9% (inactive)	–
O=C(c1ccc(Cl)c(Cl)c1)N1CCCC1	–	20 µM (active)

SMILES	activity change, negative = inhibition	Potency
COCc1c(C(=O)N/N=C/C2CC=CCC2)nnn1-c1nonc1N (centres undefined)	-10.3% (inactive)	–
N#Cc1cccc(CS(=O)(=O)c2nnnn2-c2cc(C(F)(F)F)cc(C(F)(F)F)c2)c1	-8.91% (inactive)	–
C/C=C/c1ccc(OCCOc2ccc(C=O)cc2OC)c(OC)c1	-16.6% (inactive)	–
Cc1scc(C(=O)NNC(=S)NCc2ccccc2)c1C	-7.44% (inactive)	–
Cc1nn(-c2ccccc2)c(C)c1NC(=O)CCl	-8.71% (inactive)	–
Oc1ccc(Br)cc1C=Nc1ccc2[nH]ncc2c1	-20.6% (inactive)	–
COc1ccc(OCC(=O)N2CCOCC2)cc1	4.8% (inactive)	–
CC(C)C1=CC2=CC[C@H]3[C@](C)(C(=O)O)CCC[C@]3(C)C2CC1 (some centres undefined)	-6.95% (inactive)	–
CCn1c(SCC(=O)NCC2CCCO2)nc2cc(S(=O)(=O)N3CCCCC3)ccc21 (centres undefined)	-12.7% (inactive)	–
Cc1[nH]n(-c2cccc(Cl)c2)c(=O)c1/C=N/n1c(C)nc2ccccc2c1=O	-20.7% (inactive)	–
O=C(c1ccc(S(=O)(=O)N2CCOCC2)cc1)N1CCN(c2ccccc2)CC1	-5.22% (inactive)	–
CN(C)CCSc1nc(N)c2c3c(sc2n1)COC(C)(C)C3	-15.6% (inactive)	–
Cc1ccc(NC(=S)NC2CCCC2)cc1	-9.46% (inactive)	–
Cc1c(NC(=O)c2cccnc2)c(=O)n(-c2ccccc2)n1C	4.69% (inactive) and -0.99% (inactive)	–
C/C(=N\NC(=O)c1ccc(NS(=O)(=O)c2cccs2)cc1)c1ccc2ccccc2c1	-21.6% (inactive)	–
Cc1ccc(-n2c(SCC(=O)Nc3ncc(Cl)cc3Cl)nc3ccccc32)cc1	-16.1% (inactive)	–
Cc1[nH]n(-c2cccc(Cl)c2)c(=O)c1-c1ccc(Cl)cc1	-13% (inactive)	–
O=C(Nc1nnc(SCc2ccc(Cl)cc2Cl)s1)C1COc2ccccc2O1 (centres undefined)	-24% (inactive)	–
O=C(O)Cc1ccc(NC(=O)c2cccs2)cc1	-5.78% (inactive)	–
Cn1c(CO)cnc1SCc1ccccc1	1.72% (inactive)	–
Cc1ccn(-c2cccc(-n3ccc(C)n3)n2)n1	-19.2% (inactive)	–
Cc1ccc(NC(=O)CSCC(=O)N2CCOCC2)cc1	2.74% (inactive)	–
O=c1cc(O)nc(SCc2ccccc2Cl)[nH]1	-21.6% (inactive)	–
CCOC(=O)C1CCCN(C(=O)c2cncc(Br)c2)C1 (centres undefined)	-7.12% (inactive)	–

SMILES	activity change, negative = inhibition	Potency
N#C/C(=C\c1ccccc1)c1n[nH]c(Cn2cncn2)n1	–	28.2 µM (active)
CCOc1ccc2nc(SC(CC)C(=O)Nc3cc(C)on3)sc2c1 (centres undefined)	0.253% (inactive)	–
CCCc1[nH]nc2c1C(C1CC=CCC1)C(C#N)=C(N)O2 (centres undefined)	-1.94% (inactive)	–
Cn1cnc(C(F)(F)F)c1-c1ccc([N+](=O)[O-])cc1	-0.963% (inactive)	–
S=c1[nH]nc2c3c4c(sc3ncn12)CCCC4	–	20 µM (active)
CC1(C)CC(=O)C(N=Nc2ccc(S(=O)(=O)N3CCCCCC3)cc2)=C(O)C1	–	25.1 µM (active)
O=C1C2C3C=CC(C4CC34)C2C(=O)N1c1nccs1 (centres undefined)	-6.02% (inactive)	–
Cc1ccccc1NC(=O)CSC1=NCCN1	-5.67% (inactive)	–
O=C(NC1CC1)c1cccc(Br)c1	-26.7% (inactive)	–
Cc1c(C(=O)NCC2CCCO2)sc2nc(-c3ccccc3)cn12 (centres undefined)	–	28.2 µM (active)
C/C(=C/C(=O)N1CCN(C)CC1)C(=O)O	4.4% (inactive)	–
CC(Cc1ccccc1)C(=O)N(C)Cc1ccccc1 (centres undefined)	-12.5% (inactive)	5.01 µM (active)
CC(=O)N1CCN(C(=O)c2cccc(S(=O)(=O)Nc3ccc(C)cc3)c2)CC1	4.03% (inactive)	–
O=C(NCCN1CCOCC1)c1ccc2c(c1)ncn2C1CCCC1	-2.32% (inactive)	–
Cc1c(NC(=O)Nc2ccccc2)cccc1[N+](=O)[O-]	-4.65% (inactive)	–
O=C(NNC(=O)c1cc2c(s1)CCCC2)c1ccccc1	-17.6% (inactive)	–
CC1=C(C/C=C(\C)CCCC(C)CCCC(C)CCCC(C)C)C(=O)c2ccccc2C1=O (centres undefined)	-10.7% (inactive)	–
N#CC1=C(N)Oc2cc(O)ccc2C1C1CCCCC1 (centres undefined)	-8.6% (inactive)	–
COc1ccc2[nH]cc(CCNc3ncnc4ccc(-c5ccccc5CN(C)C)cc34)c2c1	-13.3% (inactive)	–
CC(C)CNC(=O)COC(=O)/C=C/c1ccco1	-11.3% (inactive)	–
COc1ccc(OCc2cn3c(C)cc(C)nc3n2)cc1	-7.95% (inactive)	–

Reference: PubChem BioAssay AID894 (National Center for Advancing Translational Sciences (NCATS), 2007)
